Rows were chosen to be rich in hits. Some 0.95% of all compounds tested hit in one or more screens of this group.
RE007 growth inh = less growth of the S. pombe RE007 Vpr strain | S. pombe RE007 Vpr strain, BacTiter-Glo ATP luminescence, 24 h | Potency, µM (titrated, usually from 92.2 µM), for inactives: at the top dose activity change, negative = less growth, hits mostly inhibitors | actives 0.21% (n = 360,000) | AID 651644; active = well fitted falling curve with a large enough effect; inconclusive = small, poorly fitted or top-dose-only effect; inactive = no such curve, though single readings can be large or run the other way; note: nearly all actives have a fitted effect of over 50% in size
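Fission yeast strain RE007, carrying one chromosomally integrated HIV-1 vpr copy, was seeded at OD 0.01 in PMG+AL medium with 23 nL pinned compound. After 24 h at 30 °C and 99% humidity, viability was read by BacTiter-Glo luminescence.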
Giardia FBPA inh-1 = Giardia lamblia aldolase inhibition | A8B2U2 | purified Giardia FBPA | Potency, µM (top dose mostly 59.6 µM), inactives show at the top dose activity, negative = inhibition, actives largely listed as inhibitors | actives 0.71% (n = 290,000) | AID 2451; note: nearly all actives have a fitted effect of over 55% in size
Target sequence (A8B2U2 whole entry, looked up): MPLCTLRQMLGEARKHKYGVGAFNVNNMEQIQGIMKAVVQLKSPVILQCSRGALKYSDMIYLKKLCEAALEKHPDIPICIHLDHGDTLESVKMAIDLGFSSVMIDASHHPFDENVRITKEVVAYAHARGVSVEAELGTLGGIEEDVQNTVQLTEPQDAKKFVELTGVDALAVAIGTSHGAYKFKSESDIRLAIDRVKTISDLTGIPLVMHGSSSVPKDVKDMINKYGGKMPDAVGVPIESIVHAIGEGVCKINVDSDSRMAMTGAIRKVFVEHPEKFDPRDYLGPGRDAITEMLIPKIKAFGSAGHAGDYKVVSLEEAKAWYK
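Giardia FBPA (40 nM reagent) was preincubated 10 min at RT with compound (up to 57.5 uM final), then substrate plus GAPDH/TPI/NAD/arsenate coupling system with diaphorase/resazurin was added; resorufin fluorescence (525/598 nm) was read after 20 min.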
LmPK inh = LmPK (Leishmania mexicana) enzyme inhibition. actives 0.37% (n = 290,000). purified LmPK, Kinase-Glo ATP luminescence, 1 h. Potency, µM (series often up to 57.5 µM), for the others: at the highest dose activity change, negative = inhibition, most hits filed as inhibitors. Q27686
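Kinase-Glo luminescence read after 1 h RT reaction of 0.1 nM LmPK with 0.5 mM PEP and 0.1 mM ADP. Activity scaled between uninhibited and enzyme-free controls.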
Tb PYK inh = inhibitors of Trypanosoma brucei pyruvate kinase; TbPYK enzyme, Kinase-Glo Plus ATP luminescence, 45 min; Potency, µM (top dose mostly 76.8 µM), without a hit: at the top dose activity, negative = inhibition, usual class: inhibitors; AID 624173; Q57TT1; actives 0.12% (n = 410,000); note: nearly all actives have a fitted effect of over 50% in size
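Glycolytic pyruvate kinase of T. brucei was incubated with substrate, test compound and 130 uM ADP for 45 minutes at room temperature. Luminescent Kinase-Glo Plus signal was measured after 10 minutes.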
Giardia growth = blocks growth of Giardia lamblia trophozoites. shares compounds with Giardia FBPA inh-1. Giardia lamblia trophozoite growth inhibition. Potency, µM (series often up to 57.5 µM), for inactives: top-dose activity change, negative = inhibition, actives largely listed as inhibitors. actives 5% (n = 1,500). AID 2785;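 note: trophozoites exposed to compound for 48 h at 37 °C; nearly all actives have a fitted effect of over 70% in size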
Mammalian tox = mammalian cytotoxicity of Giardia aldolase inhibitor hits; Potency, µM (highest dose often 57.5 µM), without a hit: top-dose viability change, negative = toxicity, most hits filed as inhibitors; actives 4% (n = 1,500); mammalian cell viability counter-screen, qHTS; shares compounds with Giardia FBPA inh-1;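 note: Chinese hamster ovary cells used as mammalian cytotoxicity surrogate; viability measured as cellular ATP by luminescence; compound exposure lasted 48 h before reading; nearly all actives have a fitted effect of over 60% in size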
Giardia FBPA inh-2 = confirmation of Giardia fructose-bisphosphate aldolase inhibitors; Potency, µM (series often up to 57.5 µM), for the others: at the highest dose activity change, negative = inhibition, most hits filed as inhibitors; shares compounds with Giardia FBPA inh-1; actives 5% (n = 1,500); purified Giardia aldolase enzyme activity, qHTS; note: nearly all actives have a fitted effect of over 45% in size
Rabbit FBPA inh = blocks rabbit muscle aldolase in Giardia aldolase selectivity test; shares compounds with Giardia FBPA inh-1; Rabbit muscle FBPA enzyme inhibition, selectivity counter-screen; Potency, µM (highest dose often 57.5 µM), for inactives: top-dose activity, negative = inhibition, most hits filed as inhibitors; actives 4% (n = 1,500); AID 2794; note: nearly all actives have a fitted effect of over 60% in size
Target sequence (P00883 whole entry, looked up): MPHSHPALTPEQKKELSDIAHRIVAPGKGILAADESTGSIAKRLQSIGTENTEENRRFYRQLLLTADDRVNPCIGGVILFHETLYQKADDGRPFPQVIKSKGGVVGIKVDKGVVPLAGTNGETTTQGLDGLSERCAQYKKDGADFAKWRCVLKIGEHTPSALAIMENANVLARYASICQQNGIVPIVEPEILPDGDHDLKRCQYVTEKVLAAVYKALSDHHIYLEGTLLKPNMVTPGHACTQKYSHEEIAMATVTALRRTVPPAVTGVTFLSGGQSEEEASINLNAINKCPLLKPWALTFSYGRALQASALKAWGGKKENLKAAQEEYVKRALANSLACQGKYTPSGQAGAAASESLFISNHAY
GAPDH coupling = counter-screen for Giardia aldolase inhibitors: GAPDH coupling enzyme | shares compounds with Giardia FBPA inh-1 | GAPDH coupling enzyme counterscreen, biochemical, qHTS | Potency, µM (top dose mostly 57.5 µM), without a hit: at the top dose activity change, negative = inhibition, usual class: inhibitors | actives 6% (n = 1,500) | AID 2795; note: nearly all actives have a fitted effect of over 55% in size
* marks the source's active call; other numbers are inactive results; ? = inconclusive; · = not tested or not shown; ! = a repeat was not active; [ ] = dose if it differs, or a comment. Unless noted, calls come from the whole dose curve; as a rule, active = well fitted curve in the direction sought with a large enough effect; inconclusive = small, poorly fitted or top-dose-only effect, or another doubt; inactive = no such curve, though single readings can be large; an effect the other way counts as inactive or inconclusive. % is set by controls: 0 for no effect and ±100 for the full control effect; potency is the fitted concentration of half-maximal effect.

SMILES	RE007 growth inh	Giardia FBPA inh-1	LmPK inh	Tb PYK inh	Giardia growth	Mammalian tox	Giardia FBPA inh-2	Rabbit FBPA inh	GAPDH coupling
COc1ccc(S(=O)(=O)N2CCC(N3CCN(Cc4ccccc4)CC3)CC2)cc1	-24%	13µM*	-4%	13%	63%	-2%	5%	2%	16%
CN1C(=O)Cc2cc(S(=O)(=O)CCC(=O)N3CCN(c4ccc(Cl)cc4)CC3)ccc21	·	·	·	1%	·	·	·	·	·
Cc1cccc(OCCOCCN2CCNCC2)c1C	1%	-4%	4%	-15%	·	·	·	·	·
O=C(CNCc1ccco1)Nc1ccc(N2CCCCCC2)cc1	1%	18µM*	13%	5%	?	-8%	-11%	-15%	-12%
CCCCC1=CC2=CC(=O)C(C)(OC(=O)CC)C(=O)C2=CN1CCCN(CC)CC (stereo unspecified)	·	-18%[12.9 µM]	-1%[11.5 µM]	·	·	·	·	·	·
CCN1CCc2c(sc(NC(=O)Cc3ccccc3)c2C(=O)OC)C1	2%	14µM*	-4%	5%	5%[10.4 µM]	4%	9%	12%	16%
Cc1ccc(N2CCN(C(=S)c3ccc(-c4cccc([N+](=O)[O-])c4)o3)CC2)cc1	10%	16µM*	-2%	-15%	-17%[10.4 µM]	-14%	-1%	-5%	6%
COC(=O)C1=C(C(=O)OC)[C@@H]2N(C)c3ccc(OC)cc3[C@@]23C[C@@H](C(=O)OC)N(S(=O)(=O)c2cccs2)C3=N1	·	-2%[12.9 µM]	0%[11.5 µM]	·	·	·	·	·	·
O=C(Cc1ccccc1)N1CCN(Cc2ccc(F)cc2)CC1	6%	28µM*	-2%	14%	2%[10.4 µM]	5%	6%	18%	9%
Cc1ccc(C)c(/C=N/Nc2nc3ccccc3c(=O)n2O)c1	11%	16µM*	3%	?	?	-6%	-20%	-11%	-15%
CCN(CC)c1ccc(NC2=C(Cl)C(=O)c3ccccc3C2=O)cc1	?	?	?	-19%	·	·	·	·	·
CC(CCc1ccc2c(c1)OCO2)NN (stereo unspecified)	·	·	·	3%	·	·	·	·	·
COc1ccc(C(=O)N2CC(=O)Nc3ccc(C)cc3C2c2ccccc2)c(OC)c1 (stereo unspecified)	·	·	·	3%	·	·	·	·	·
CCOc1ccc(OCC)c(NC(=O)CN2CCN(CC(=O)NC(C)C)CC2)c1	-4%	32µM*	-7%	2%	25%	-12%	-1%	2%	8%
Cc1cccc(C)c1NC(=O)CSc1nnc(-c2ccco2)c(-c2ccco2)n1	8%	7.9µM*	13%	?	0%[10.4 µM]	15%	?	-23%	?
COc1ccccc1-n1c(-c2ccco2)n[nH]c1=S	15%	14µM*	?	10µM*	3%[10.4 µM]	6%	-3%	14%	-8%
CC(=O)Nc1nc(-c2ccc(Cl)cc2)nc(C)c1C(C)=O	18%	7.1µM*	3%	-2%	0%[10.4 µM]	-17%	-7%	7%	5%
CC(C)OC(=O)Nc1ccc2c(c1)N(C(=O)N1CCN(C)CC1)c1ccccc1CC2	-25%	16µM*	?	-1%	8.9µM*	1.8µM*	2%	9%	6%
CCc1nnc(NC(=O)CN2CC(C)OC(C)C2)s1 (stereo unspecified)	-8%	3.5µM*	-1%	-7%	14%[10.4 µM]	-6%	3%	7%	7%
COCCCOc1ccnc(CS(=O)c2nc3ccccc3[nH]2)c1C (stereo unspecified)	-11%[18.4 µM]	2µM*!	-10%	-18%	?	-22%	-15%	-10%	-5%
C=CCNC(=S)NS(=O)(=O)c1cccs1	-20%	5.6µM*	-1%	-8%	-13%[38.3 µM]	10%	-14%	10%	-1%
CC1=C(C#N)C(=O)N(C2CCS(=O)(=O)C2)C(=O)/C1=C\c1ccc(C)o1 (stereo unspecified)	·	13µM*	5%	·	47%	5%	?	?	?
C/C(=N\Nc1nc2ccccc2c(=O)n1O)c1ccco1	7%	-11%	1%	-6%	·	·	·	·	·
Cc1ccc(-n2c(-c3nn(C)c(C)c3Cl)n[nH]c2=S)cc1	4%	-4%	?	?	·	·	·	·	·
O=C1C=C(O)c2cccc(O)c2C1=O	?	5.6µM*	-2%	-4%	3%[10.4 µM]	19%	?	-21%	?
SMILES	RE007 growth inh	Giardia FBPA inh-1	LmPK inh	Tb PYK inh	Giardia growth	Mammalian tox	Giardia FBPA inh-2	Rabbit FBPA inh	GAPDH coupling
COc1ccc2ccc3c(c2c1)N=CC1(O3)N(C)c2ccccc2C1(C)C (stereo unspecified)	0%	?	0%	3%	·	·	·	·	·
Cc1cccc(NC(=O)c2ccc(CNS(=O)(=O)c3ccc4c(c3)C(C)(C)C(=O)N4C)cc2)c1	·	·	·	2%	·	·	·	·	·
Nc1ccc(N2CCCCC2)c(S(=O)(=O)Nc2ccccc2Cl)c1	-4%	16µM*	2%	-18%	29%	-9%	-7%	5%	-11%
Cc1ccc(NCCC(=O)c2cccs2)cc1	?	2%	-3%	1%	·	·	·	·	·
O=S(=O)(Nc1ccc(Cl)cc1)c1ccc(N2CCOCC2)c(NC(=S)NCCN2CCOCC2)c1	-20%	5µM*	-2%	?	-1%[38.3 µM]	3%	?	40µM*	40µM*
CC(C)NC(=O)N1CC2(CCN(S(=O)(=O)c3ccccc3)CC2)C1	·	8%	·	4%	·	·	·	·	·
CN(C)c1ccc(/C=N/NC2=NS(=O)(=O)c3ccccc32)cc1	33%	?	-3%	-6%	·	·	·	·	·
CCN(Cc1nc2ccccc2c(=O)[nH]1)Cc1nc2cc(OC)c(OC)cc2c(=O)[nH]1	5%	5.6µM*	7%	11%	-6%[38.3 µM]	-15%	?	-21%	-23%
COc1ccc2c(c1OC)C(=O)N(c1cccc(C)c1)C2=O	-9%	10%	4%	-10%	·	·	·	·	·
C=CC[C@@](C(C)=O)(C(=O)OC)C(NC(=O)OC)c1ccccc1 (stereo partly specified)	·	0%	·	·	·	·	·	·	·
Clc1ccccc1CN1CCN(CCCc2ccccc2)CC1	-11%	20µM*	2%	-18%	-47%	-2%	-1%	7%	9%
O=C(CN1CCN(Cc2ccc(F)cc2)CC1)Nc1nc2ccccc2s1	-6%	14µM*	17%	0%	-29%	1%	10%	1%	14%
CC1CCOC(c2coc3ccccc3c2=O)O1 (stereo unspecified)	-28%	2%	?	-2%	·	·	·	·	·
CN1CCc2c1nc1ccccc1c2NC(=O)CN1CCCC1	-1%	18µM*	-3%	-15%	-4%[10.4 µM]	-6%	10%	3%	7%
